The source made the active and inactive calls.

Assay [1] in a line: binders of probe aFSTL3 on microarray, primary screen, stem cell growth factor project, biochemical, small-molecule microarray, fluorescence 635/667 (AID 1064).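 Further: measures binding of the biotinylated anti-FSTL3 antibody to printed compounds.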 The following applies: higher = more signal.
A short description of assay [2]: binders from COS7 lysate, DM2A8 probe, primary screen, torsin A project, cell lysate, small-molecule microarray, fluorescence 635/667 (AID 1065). The following applies: higher = more signal, COS7 lysate expressing mutant human TOR1A.
The nature of assay [3]: binders of probe aFGF2 on microarray, primary screen, stem cell growth factor project, biochemical, small-molecule microarray, fluorescence 635/667 (AID 1067).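 Further: measures binding of biotinylated aFGF2 protein to printed compounds on slides; z-score merges feature fluorescence and signal-to-noise across triplicate slides.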 The following applies: higher = more signal.
Assay [4] is described as follows: binders of probe aFGF10 on microarray, primary screen, stem cell growth factor project, biochemical, small-molecule microarray, fluorescence 635/667 (AID 1071).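 Further: score merges 667 nm spot intensity and signal to noise from triplicate slides.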 The following applies: higher = more signal.
For assay [5], the target named is Neurogenic locus notch homolog protein 2 (Homo sapiens) (UniProt Q04721). The assay is described as follows: Notch2 binders on small-molecule microarrays, primary screen, biochemical, small-molecule microarray, 635 nm fluorescence, stem cell growth factors (AID 1073). The following applies: Notch2 binding, higher = more signal.
Assay [6] has as its target Pro-neuregulin-1, membrane-bound isoform (Homo sapiens) (UniProt Q02297). The assay is described as follows: NRG1 binders on small-molecule microarrays, primary screen, psychiatric disease protein project, biochemical, small-molecule microarray, fluorescence 635/667 (AID 1075).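 Further: score combines 667 nm spot fluorescence with signal to noise.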 The following applies: NRG1 binding, 635 nm fluorescence, higher = more signal.
Assay [7] deals with Neuregulin-1 EGF-like domain. As to the kind of experiment: binders of neuregulin-1 EGF-like domain, primary screen, biochemical, small-molecule microarray, 635 nm fluorescence (AID 1081).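 Further: binding of the protein to compounds printed on small-molecule microarray slides.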 The following applies: small-molecule microarray binding, higher = more signal.
A short description of assay [8]: FRG1 promoter luciferase signal modulators, primary screen, FRG1 inhibition for FSHD, cell-based, C2C12 myotubes, firefly/Renilla luciferase, luminescence (AID 1084). The following applies: higher = more signal, called active from +8 up or from −8 down.
The nature of assay [9]: binders of probe aFST on microarray, primary screen, stem cell growth factor project, biochemical, small-molecule microarray, fluorescence 635/667 (AID 1086).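 Further: score merges 667 nm fluorescence with signal-to-noise of each printed compound spot.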 The following applies: higher = more signal.
Assay [10] can be described thus: binders of probe aHhip on microarray, primary screen, stem cell growth factor project, biochemical, small-molecule microarray, fluorescence 635/667 (AID 1087).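 Further: score merges spot fluorescence at 667nm with spot signal to noise ratio.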 The note with it: higher = more signal.
For assay [11], the system named is PRMT1 (protein arginine N-methyltransferase 1). As to the kind of experiment: PRMT1 binders on small-molecule microarrays, primary screen, biochemical, small-molecule microarray, 635 nm fluorescence (AID 1088).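 Further: binding of Prmt1 protein to compounds spotted on small-molecule microarray slides.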 The note with it: small-molecule microarray binding, higher = more signal.
Assay [12] can be described thus: yeast growth modulation, basal conditions, primary screen, YJM789 clinical isolate, OD600, 24 h (AID 1089).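 Further: growth of clinical yeast isolate S. cerevisiae YJM 789 seeded 1000 cells per well; test concentration not given here.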 The following applies: S. cerevisiae YJM789 growth, higher = more signal, called active from +8 up or from −8 down.
Assay [13] can be described thus: fission yeast growth modulation, primary screen, strain 972, OD600, 24 h, no modulator (AID 1090).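 Further: basal condition with compound alone and no growth modifier present; test concentration not given here.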 The note with it: S. pombe 972 growth, higher = more signal, called active from +8 up or from −8 down.
The nature of assay [14]: S. cerevisiae growth modulation with rapamycin, primary screen, strain BY4716, OD600, 96 h (AID 1091). Further: test concentration not given here. The following applies: higher = more signal, called active from +8 up or from −8 down.
In assay [15] the target is Torsin-1A-interacting protein 2 (Homo sapiens) (UniProt Q8NFQ8). As to the kind of experiment: LULL1 binders on small-molecule microarray, primary screen, cell lysate, human LULL1 lysate, 635/667 nm fluorescence (AID 1092).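 Further: probe is lysate of COS7 cells overexpressing human LULL1; score merges per-feature 667 nm fluorescence with signal-to-noise.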 The note with it: hLULL1 lysate binding, 635 nm fluorescence, higher = more signal.
The nature of assay [16]: E. coli growth modulation, two-sided OD650, primary screen, E. coli filamentation project, strain DRC41, 24 h (AID 1093).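 Further: MC1000 strain lacking acrAB efflux and sulA so SOS filamentation is blocked; test concentration not given here.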 The following applies: OD650, 24 h, higher = more signal, called active from +8 up or from −8 down.
Assay [17] can be described thus: small-molecule microarray binders of probe aLefty2, primary screen, biochemical, biotinylated probe, 635/667 nm fluorescence (AID 1094).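 Further: score merges spot fluorescence near 667 nm with spot signal-to-noise ratio.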 The following applies: higher = more signal.
Assay [18] concerns Noggin (protein binding on small-molecule microarray). As to the kind of experiment: Noggin binders on small-molecule microarray, primary screen, biochemical, 635/667 nm fluorescence (AID 1095).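 Further: score merges 667 nm feature fluorescence with signal to noise over triplicate slides.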 The note with it: 635 nm fluorescence, higher = more signal.
The target of assay [19] is Neurogenic locus notch homolog protein 3 (Homo sapiens) (UniProt Q9UM47). As to the kind of experiment: NOTCH3 binders on small-molecule microarray, primary screen, biochemical, 635/667 nm fluorescence (AID 1096). The following applies: NOTCH3 binding, 635 nm fluorescence, higher = more signal.
Assay [20] in a line: small-molecule microarray binders of probe aEGFR, primary screen, biochemical, biotinylated probe, 635/667 nm fluorescence (AID 1097).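 Further: probe is a biotinylated anti-EGFR antibody binding compounds printed on slides; score combines fluorescence near 667 nm and signal to noise of each spot.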 The following applies: higher = more signal.

Pro-neuregulin-1, membrane-bound isoform (Homo sapiens), sequence (Q02297 whole entry, looked up, the tested form may be a part, canonical isoform): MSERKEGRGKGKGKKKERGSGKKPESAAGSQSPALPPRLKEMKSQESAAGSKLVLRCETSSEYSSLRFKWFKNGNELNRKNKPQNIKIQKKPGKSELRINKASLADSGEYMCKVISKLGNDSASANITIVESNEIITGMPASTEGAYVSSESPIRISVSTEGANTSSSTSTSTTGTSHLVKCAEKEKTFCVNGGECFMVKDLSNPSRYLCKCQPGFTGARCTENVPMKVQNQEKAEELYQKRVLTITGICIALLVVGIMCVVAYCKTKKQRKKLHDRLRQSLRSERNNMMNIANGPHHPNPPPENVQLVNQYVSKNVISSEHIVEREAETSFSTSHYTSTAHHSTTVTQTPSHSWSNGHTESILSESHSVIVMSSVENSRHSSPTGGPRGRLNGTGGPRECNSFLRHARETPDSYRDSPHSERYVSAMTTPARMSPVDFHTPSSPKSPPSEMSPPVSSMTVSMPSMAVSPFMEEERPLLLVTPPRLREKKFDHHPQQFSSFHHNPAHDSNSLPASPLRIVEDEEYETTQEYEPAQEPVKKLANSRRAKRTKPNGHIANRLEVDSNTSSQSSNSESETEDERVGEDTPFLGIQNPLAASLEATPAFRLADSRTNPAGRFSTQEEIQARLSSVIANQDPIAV
Neurogenic locus notch homolog protein 2 (Homo sapiens), sequence (Q04721 whole entry, looked up, canonical isoform): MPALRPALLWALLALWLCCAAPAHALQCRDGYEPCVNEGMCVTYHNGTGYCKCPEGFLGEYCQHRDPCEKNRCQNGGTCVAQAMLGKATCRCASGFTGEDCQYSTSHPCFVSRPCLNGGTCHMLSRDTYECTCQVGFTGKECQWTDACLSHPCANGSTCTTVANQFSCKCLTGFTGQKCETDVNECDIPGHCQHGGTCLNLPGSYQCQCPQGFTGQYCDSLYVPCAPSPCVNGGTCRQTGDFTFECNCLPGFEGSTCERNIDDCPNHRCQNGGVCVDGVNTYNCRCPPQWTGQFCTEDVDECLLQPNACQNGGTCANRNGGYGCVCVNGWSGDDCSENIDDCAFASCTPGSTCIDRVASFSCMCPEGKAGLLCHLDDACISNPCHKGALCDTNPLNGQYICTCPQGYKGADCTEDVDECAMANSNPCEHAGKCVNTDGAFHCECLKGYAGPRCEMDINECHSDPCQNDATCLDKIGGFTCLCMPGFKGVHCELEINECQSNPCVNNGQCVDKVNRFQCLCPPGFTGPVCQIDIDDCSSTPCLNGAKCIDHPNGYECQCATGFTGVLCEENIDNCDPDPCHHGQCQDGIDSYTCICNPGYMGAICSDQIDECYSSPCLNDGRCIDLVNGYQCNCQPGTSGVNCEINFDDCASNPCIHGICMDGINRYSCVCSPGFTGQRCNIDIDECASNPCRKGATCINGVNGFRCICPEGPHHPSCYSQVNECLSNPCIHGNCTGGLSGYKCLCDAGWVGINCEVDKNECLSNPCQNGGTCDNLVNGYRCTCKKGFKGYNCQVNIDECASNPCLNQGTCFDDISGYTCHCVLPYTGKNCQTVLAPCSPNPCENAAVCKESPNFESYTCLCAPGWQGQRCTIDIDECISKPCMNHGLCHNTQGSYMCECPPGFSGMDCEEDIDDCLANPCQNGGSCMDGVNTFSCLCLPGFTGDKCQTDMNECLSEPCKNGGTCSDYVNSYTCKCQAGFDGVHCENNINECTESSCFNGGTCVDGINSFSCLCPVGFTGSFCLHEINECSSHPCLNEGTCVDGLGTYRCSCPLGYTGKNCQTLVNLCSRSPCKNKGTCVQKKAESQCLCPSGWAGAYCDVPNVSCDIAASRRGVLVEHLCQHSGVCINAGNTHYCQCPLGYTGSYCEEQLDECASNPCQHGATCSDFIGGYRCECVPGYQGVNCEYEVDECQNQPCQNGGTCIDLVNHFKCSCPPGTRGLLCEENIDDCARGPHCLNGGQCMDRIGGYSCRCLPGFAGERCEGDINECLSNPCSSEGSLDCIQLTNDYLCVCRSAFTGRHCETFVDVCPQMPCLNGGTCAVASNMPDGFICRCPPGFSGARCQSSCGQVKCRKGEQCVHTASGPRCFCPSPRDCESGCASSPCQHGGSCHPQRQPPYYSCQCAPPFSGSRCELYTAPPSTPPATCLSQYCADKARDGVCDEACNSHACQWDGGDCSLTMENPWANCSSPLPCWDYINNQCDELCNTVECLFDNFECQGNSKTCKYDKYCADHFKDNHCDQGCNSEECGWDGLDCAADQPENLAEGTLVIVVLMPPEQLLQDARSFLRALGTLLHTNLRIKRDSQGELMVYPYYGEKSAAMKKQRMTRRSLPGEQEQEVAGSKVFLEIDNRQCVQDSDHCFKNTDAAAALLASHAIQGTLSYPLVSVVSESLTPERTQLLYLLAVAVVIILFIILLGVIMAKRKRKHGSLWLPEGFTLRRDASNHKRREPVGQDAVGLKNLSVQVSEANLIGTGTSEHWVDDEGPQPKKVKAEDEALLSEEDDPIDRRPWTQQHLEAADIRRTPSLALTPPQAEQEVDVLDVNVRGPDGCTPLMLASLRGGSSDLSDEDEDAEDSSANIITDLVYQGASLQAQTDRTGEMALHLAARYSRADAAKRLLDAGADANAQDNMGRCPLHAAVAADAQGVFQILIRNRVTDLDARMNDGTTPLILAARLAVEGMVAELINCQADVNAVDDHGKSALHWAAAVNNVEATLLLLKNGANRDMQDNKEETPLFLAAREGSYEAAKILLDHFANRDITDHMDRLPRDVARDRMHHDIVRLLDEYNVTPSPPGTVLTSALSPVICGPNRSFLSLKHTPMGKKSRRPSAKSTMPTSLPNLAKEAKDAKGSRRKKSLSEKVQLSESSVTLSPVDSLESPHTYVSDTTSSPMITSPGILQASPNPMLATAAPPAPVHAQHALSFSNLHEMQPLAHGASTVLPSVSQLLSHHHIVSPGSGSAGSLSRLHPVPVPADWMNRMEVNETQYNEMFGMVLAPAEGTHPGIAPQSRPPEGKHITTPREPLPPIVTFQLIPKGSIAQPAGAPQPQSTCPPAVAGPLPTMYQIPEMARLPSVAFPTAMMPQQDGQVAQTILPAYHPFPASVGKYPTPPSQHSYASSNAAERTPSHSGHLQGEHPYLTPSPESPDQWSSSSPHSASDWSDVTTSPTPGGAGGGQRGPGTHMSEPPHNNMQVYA
Torsin-1A-interacting protein 2 (Homo sapiens), sequence (Q8NFQ8 whole entry, looked up): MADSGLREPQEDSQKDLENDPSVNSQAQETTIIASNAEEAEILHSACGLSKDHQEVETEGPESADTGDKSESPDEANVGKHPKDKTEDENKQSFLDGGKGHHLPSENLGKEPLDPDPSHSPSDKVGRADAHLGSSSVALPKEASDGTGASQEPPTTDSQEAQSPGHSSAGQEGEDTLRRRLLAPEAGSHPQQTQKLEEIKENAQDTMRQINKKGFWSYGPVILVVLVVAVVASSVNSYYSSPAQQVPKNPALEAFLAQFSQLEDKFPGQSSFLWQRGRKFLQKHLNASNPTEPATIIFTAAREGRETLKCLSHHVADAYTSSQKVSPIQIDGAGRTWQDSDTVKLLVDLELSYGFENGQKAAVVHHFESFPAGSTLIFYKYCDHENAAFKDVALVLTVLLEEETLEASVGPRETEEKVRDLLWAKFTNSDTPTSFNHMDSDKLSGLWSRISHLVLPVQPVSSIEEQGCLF

Consider `CC(C)(C)N1CC=CC23O[C@@H]4/C=C\CCCOC(=O)C4[C@H]2C(=O)N(CCCO)[C@@H]3C1=O` (stereo not given in full), for which the composite z-score in assay [1] was 0.164; in assay [2], -0.496; in assay [3], -0.203; in assay [4], -0.147; in assay [5] it was -0.864; in assay [6] it was 1.07. The composite z-score in assay [7] is 1.1; in assay [9] it was -0.582; in [10] it was -0.286; in [11] it was 0.477; in [15], 1.11; in [17] it was -0.279. Moreover, the figures for the composite z-score in assay [18], in assay [19] and in assay [20] were -0.877, 0.0017 and -0.129, respectively. Moreover, the z-score in assay [8] is 0.502 (inactive); in assay [12], -1.01 (inactive); in assay [13], 0.0214 (inactive); in [14] it was -0.766 (inactive); in assay [16], -0.282 (inactive).
On to `C=C(CCCC)/C(=C/C[C@H](OC(C)=O)c1cccc(OCCO)c1)c1cnc2ccccc2c1`, for which the composite z-score is 0.243 in [1]; -0.194 in [2]; -0.116 in [3]; 0.0835 in assay [4]; 0.16 in assay [5]; -0.0759 in assay [6]. Further, the composite z-score was 0.244 in assay [7]; -0.381 in assay [9]; -0.0994 in [10]; 0.12 in [11]; -0.0488 in [15]; -0.116 in assay [17]. Further, the figures for the composite z-score in [18], in assay [19] and in assay [20] were -0.271, 0.0799 and -0.169, respectively. For the same compound, the z-score in assay [8] is -0.45 (inactive); in assay [12] it was 1.94 (inactive); in assay [13] it was 0.924 (inactive); in assay [14], 1.32 (inactive); in assay [16], 0.442 (inactive).
For `COC(=O)[C@@]1(Cc2ccc(OC)cc2)[C@H]2c3cc(C(=O)N4CCCC4)n(Cc4c(CO)[nH]cc(C)c4=O)c3C[C@H]2CN1C(=O)c1ccccc1`, the composite z-score in assay [1] was 0.0744; in [2], 0.31; in assay [3], -0.06; in [4], 0.505; in [5], 1.57; in [6], 1.11. In addition, the composite z-score turned out to be 0.802 in assay [7]; 0.829 in [9]; 0.0302 in assay [10]; 0.413 in assay [11]; 3.35 in [15]; 0.601 in assay [17]. The values for the composite z-score in [18], in assay [19] and in assay [20] were -0.243, 0.381 and -0.0728, respectively. The z-score in [8] was -1.02 (inactive); in assay [12] it was -1.56 (inactive); in assay [13], 0.801 (inactive); in [14] it was 0.147 (inactive); in assay [16], -0.391 (inactive).
Turning to `CCOC(=O)C1=CC[C@@H](c2ccc(OC)cc2)N(S(=O)(=O)c2ccc(C)cc2)[C@H]1c1ccc(C)cc1`, the composite z-score is -0.208 in assay [1]; -0.236 in [2]; -0.062 in assay [3]; 0.584 in [4]; 1.52 in assay [5]; 0.46 in assay [6]. Also, the composite z-score in assay [7] is 1.05; in assay [9], 1.11; in assay [10] it was -0.0618; in [11], 0.966; in assay [15] it was 2.84; in [17] it was 0.194. For the same compound, the composite z-score in assay [18] stood at 0.191; in assay [19], 1.09; in assay [20], 0.0656. The z-score is 0.0599 (inactive) in assay [8]; 0.106 (inactive) in assay [12]; 0.529 (inactive) in assay [13]; 0.53 (inactive) in assay [14]; -0.747 (inactive) in assay [16].
As to `COCCCN1C(=O)[C@@]2(c3ccc([N+](=O)[O-])cc3)CC(=O)N(CC34CC5CC(CC(C5)C3)C4)[C@@H]2c2ccc(CO)cc21`, the composite z-score in [1] is -0.145; in [2], -0.104; in [3], -0.0952; in assay [4] it was 0.0256; in assay [5] it was -0.345; in assay [6] it was 0.0024. Also, the composite z-score in [7] was 1.05; in assay [9], -0.19; in [10], 0.312; in assay [11], 1.27; in assay [15], 2.07; in [17], -0.159. Moreover, the figures for the composite z-score in assay [18], in assay [19] and in assay [20] were 0.432, -0.182 and -0.115, respectively. For the same compound, the z-score in assay [8] is -0.748 (inactive); in assay [12], 0.222 (inactive); in assay [13], 0.432 (inactive); in assay [14] it was -1.33 (inactive); in assay [16], -0.0011 (inactive).
